BoNT-A LC inh2: inhibitors of Botulinum neurotoxin A light chain protease | inhibition, % at 10 µM | AID 588499 | 360,000 compounds, 0.17% hits | multiplex microsphere protease substrate cleavage, flow cytometry
DUSP3 inh: DUSP3 (human) phosphatase inhibition; AID 1654; P51452; 290,000 compounds, 0.52% hits; recombinant VHR phosphatase, pNPP absorbance; inhibition, % at 13.3 µM; in the data active means inhibition above about 50%
Target sequence (P51452 whole entry, looked up): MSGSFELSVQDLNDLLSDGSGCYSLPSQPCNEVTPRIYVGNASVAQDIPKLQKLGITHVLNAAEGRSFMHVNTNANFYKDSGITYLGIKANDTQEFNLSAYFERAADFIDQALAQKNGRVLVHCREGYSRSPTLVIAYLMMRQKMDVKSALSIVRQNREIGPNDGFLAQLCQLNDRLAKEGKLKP
MazEF act: increases E. coli MazEF RNase cleavage of RNA | P0AE70 | FAM/BHQ RNA-DNA oligo cleavage fluorescence, 5 h | activation, % at 20 µM | 350,000 compounds, 0.32% hits | AID 504720; in the data active means activation above about 50%
Target sequence (P0AE70 whole entry, looked up): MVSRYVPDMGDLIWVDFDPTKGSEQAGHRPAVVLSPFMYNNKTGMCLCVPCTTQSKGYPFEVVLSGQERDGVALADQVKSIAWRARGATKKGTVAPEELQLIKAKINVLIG
BoNT-F LC inh: inhibitors of Botulinum neurotoxin F light chain protease; Multiplex microsphere protease cleavage assay, flow cytometry; inhibition, % at 10 µM; 360,000 compounds, 0.22% hits; in the data active means inhibition above about 35%, passing the limit was not always enough; inconclusive means no clear call, values can overlap the other calls
Anthrax LF inh2: inhibitors of Bacillus anthracis lethal factor protease. P15917. multiplex microsphere protease cleavage assay, LF. inhibition, % at 10 µM. 360,000 compounds, 0.12% hits
Bead autofluor: counter-screen for toxin protease inhibitors: compound fluorescence | 360,000 compounds, 3.1% hits | fluorescence intensity (concentration not given with the values) | compound autofluorescence counterscreen, microsphere flow cytometry; stronger effect = higher value; in the data active means fluorescence intensity above about 16000; inconclusive means no clear call, values can overlap the other calls
Large screens that a line does not name were inactive. Only some compounds are listed: those with a hit (about 4.1% of all), similar ones and a draw of the others. Unless noted, no stated cut-off is given here; in the data, active means inhibition above about 30%; inconclusive means no clear call, values can overlap the other calls; inactive means below that.

CCc1nnc(NC(=O)C2CCCN(c3nc4ccccc4s3)C2)s1 (stereo not drawn)	Bead autofluor 19697
COc1cccc(OCCOc2c(OC)cccc2OC)c1	BoNT-F LC inh 36.7
CC(=O)Nc1ccc(S(=O)(=O)N(C#N)c2nc(C)cc(C)n2)cc1	none
O=C(CCCn1c(SCC(=O)NC2CCCCC2)nc2ccccc2c1=O)NCC1CCCO1 (stereo not drawn)	Bead autofluor 21817
Cc1cc(C)c(C(=O)N(C)C2CCCN(Cc3ccccc3F)C2)o1 (stereo not drawn)	none
COc1ccc(NC(=O)C23CCC(C)(C(=O)O2)C3(C)C)cc1 (stereo not drawn)	none
Cc1ccc(Oc2nsnc2N2CCOCC2)cc1	Bead autofluor 20142
CCOC(=O)c1cc(S(=O)(=O)Nc2ccc(F)cc2F)cn1C	none
C[C@H](CO)N1C[C@H](C)[C@@H](CN(C)C(=O)Nc2ccc3c(c2)OCO3)Oc2c(NC(=O)c3ccncc3)cccc2C1=O	none (no result: DUSP3 inh)
COC(=O)CCS(=O)(=O)c1nc(-c2ccccc2)cc(C(F)(F)F)n1	Bead autofluor 21982
CCCCCCN1C[C@@H](n2cc(COC(=O)c3ccccc3)nn2)[C@H](O)C[C@@H]1c1ccc(Cl)cc1	none (no result: DUSP3 inh)
O=C(Nn1c(O)c(C=C2N=c3ccccc3=N2)sc1=S)c1ccccc1	BoNT-A LC inh2 108, BoNT-F LC inh 65, Anthrax LF inh2 78
Cc1cc(F)ccc1C(O)c1ncc(-c2cccc(OCc3ccccc3)c2)[nH]1 (stereo not drawn)	none (no result: DUSP3 inh, MazEF act)
Cc1ccc(N2CC(O)Cn3c2nc2c3c(=O)[nH]c(=O)n2C)cc1 (stereo not drawn)	BoNT-F LC inh inconclusive
N#C/C(=C\c1cn(Cc2ccc(C#N)cc2)c2ccccc12)C(=O)NCc1cccs1	MazEF act 55
C=CCN(c1ccc(C(=O)NC(C)C)cc1)S(C)(=O)=O	Bead autofluor 23751
CCC(C)N(C(=O)CSc1nnc2ccccn12)C1CCS(=O)(=O)C1 (stereo not drawn)	none (no result: DUSP3 inh)
COc1ccccc1/C=C1\SC(=S)N(Nc2nc(C)cc(C)n2)C1=O	Bead autofluor 24819
O=C(O)c1ccc(N=Cc2c(O)ccc3ccccc23)cc1	none
O=C(NCCc1ccccc1)C(c1cccs1)N(C(=O)c1csnn1)C1CC1 (stereo not drawn)	BoNT-A LC inh2 inconclusive, Bead autofluor 20245
O=C(O)CCn1c(C2CCCCC2)nc2ccccc21	none
COc1ccccc1CC(=O)Nc1ccc(-c2noc(COc3ccc(Cl)c(C)c3)n2)cc1	BoNT-A LC inh2 inconclusive, Bead autofluor 21393
COc1ccccc1CN1CC(C(=O)NCCN2CCOC2=O)CCC1=O (stereo not drawn)	none
O=C(NC1CCCCC1)c1cc([N+](=O)[O-])ccc1N1CCCCC1	Bead autofluor 23223
O=C(Nc1nnc(SCCN2CCOCC2)s1)C1CC(=O)N(c2ccc(F)cc2)C1 (stereo not drawn)	none
O=C(COc1ccc(Cl)cc1)NCc1nnc2c3ccccc3c(-c3ccccc3)nn12	DUSP3 inh 50.8
O=C(c1ccco1)N1CCN(S(=O)(=O)c2ccccc2)CC1	none
Cc1ccc(O)c(-c2cc3ccccc3[nH]2)c1	Bead autofluor 23551
Cc1ccc(C(=O)NCC(=O)N2CCN(c3ccccc3O)CC2)s1	none (no result: DUSP3 inh)
COc1cc(C(=O)OCCCOC(=O)c2cc(OC)c(OC)c(OC)c2)cc(OC)c1OC	none
Cc1ccc(NC(=O)C(=O)Nc2ccc(C)cn2)nc1	none
Cc1cc(-n2nnc3ccccc32)nc2ccccc12	Bead autofluor 17243
COc1cc(C(c2c(C)[nH][nH]c2=O)c2c(C)[nH][nH]c2=O)ccc1OC(=O)c1cccc([N+](=O)[O-])c1	none
CCOC(=O)c1cccc(NC(=O)CN(c2ccc(OC)cc2)S(=O)(=O)c2c(C)noc2C)c1	Bead autofluor 20239
O=C(CSc1nc(-c2ccccc2)c(-c2ccccc2)[nH]1)NCc1ccco1	Bead autofluor 23502
CCOc1ccc2nc(N3CCC(C(=O)NC4CCCCC4)CC3)sc2c1	none
O=C(NCCN1CCN(Cc2ccccc2Cl)CC1)Nc1ccccc1	Bead autofluor 23034
COCCCN1C(=O)C(CC(=O)NCc2cccc3ccccc23)CC(C(=O)N2CCCCCC2)=C1C (stereo not drawn)	none (no result: DUSP3 inh, MazEF act)
COc1ccccc1CN1CCc2c([nH]c3ccccc23)C1	none
CCc1ccc(S(=O)(=O)Nc2c(C)nc3nc[nH]n3c2=O)cc1	none
O=C1c2ccccc2C(=O)N1CCc1nc(-c2ccccn2)no1	Bead autofluor 21427
COc1cc(-c2noc(CCCC(=O)Nc3ccc(C(N)=O)cc3)n2)cc(OC)c1OC	none
O=C(NC1CCCCC1)N1CCN(C2CCCCC2)CC1	Bead autofluor 23605
COc1ccc(NC(=O)N(C)C[C@H]2OCCCC[C@@H](C)Oc3ccc(N(C)C)cc3C(=O)N([C@H](C)CO)C[C@@H]2C)cc1	none (no result: DUSP3 inh)
CN1C(=O)S/C(=C\c2ccccc2OCc2ccc(C(=O)O)cc2)C1=O	none
Cc1cccc(NC(=O)C2C3CCCCC32)c1 (stereo not drawn)	BoNT-F LC inh inconclusive
Cn1ncc(N=Cc2c(O)ccc3ccccc23)c1C(=O)Nc1cccc(Cl)c1	MazEF act 360
O=C(CCc1ccccc1)NNC(=O)COc1ccccc1	BoNT-A LC inh2 inconclusive, Bead autofluor 24872
CCOc1ccc(C(=O)C[n+]2cccc3cc(C)ccc32)cc1	BoNT-F LC inh 79, Bead autofluor 25078
O=C(c1cc(Cl)nc2ccccc12)N1CCN(Cc2ccc3c(c2)OCO3)CC1	none (no result: DUSP3 inh)
CNS(=O)(=O)c1cccc(C(=O)OCC(=O)NC2CCCC(C)C2C)c1 (stereo not drawn)	none (no result: DUSP3 inh)
CCOc1ccc(N(CC)S(=O)(=O)c2ccc3c(c2)oc(=O)n3C)cc1	Bead autofluor 17539
O=[N+]([O-])c1ccc(/C=N/Nc2ccccn2)cc1	DUSP3 inh 58
COn1c(SCC(N)=O)nc2ccccc2c1=O	none
Cc1ccc(C=C2C(=O)c3ccccc3C2=O)o1	MazEF act 91
O=c1ncn(-c2ccc(F)cc2)c2ncccc12	BoNT-A LC inh2 inconclusive, Bead autofluor 20412
COc1ccc(CN(C)C(=O)c2ccc(NS(=O)(=O)c3ccc(C)c([N+](=O)[O-])c3)cc2)c(OC)c1OC	Bead autofluor inconclusive (no result: DUSP3 inh)
Cn1cc([N+](=O)[O-])c(C(=O)NC2CCCC2)n1	none
Cc1ccc(CSc2nc3ccncc3[nH]2)cc1	none
N#Cc1cc2c(nc1SCC(=O)Nc1cc(Cl)ccc1Cl)C1CCN2CC1	BoNT-A LC inh2 inconclusive, Bead autofluor 20370
CC(=NCc1cccnc1)c1c(O)n(-c2ccccc2)c(=O)[nH]c1=O	Bead autofluor 20066
CCOC(=O)c1cc2c(=O)n3ccccc3nc2n(C(C)C)c1=NC(=O)c1c(-c2c(F)cccc2Cl)noc1C	BoNT-A LC inh2 70.8, Anthrax LF inh2 34.5
CC(=O)c1nc2ccccc2n1S(=O)(=O)c1ccc(C)cc1	none
COc1cc(CNc2ccc3[nH]c(=O)[nH]c3c2)ccc1OCc1ccccc1F	none (no result: BoNT-A LC inh2, BoNT-F LC inh, Anthrax LF inh2, Bead autofluor)
CC(OC(=O)Cn1[nH]c(=O)c2ccccc2c1=O)C(=O)Nc1cccc(Cl)c1 (stereo not drawn)	BoNT-F LC inh inconclusive (no result: DUSP3 inh)
CC(C)(C)c1csc(NC(=O)c2ccc(Br)o2)n1	none
O=C(OCCN1C(=O)c2ccccc2C1=O)c1cc(S(=O)(=O)N2CCOCC2)ccc1F	none

Source: PubChem
